Screening results (PubChem BioAssay)
TDP1 block – inhibitors of human tyrosyl-DNA phosphodiesterase TDP1; recombinant TDP1, AlphaScreen DNA substrate cleavage; Q9NUW8; actives 0.28% (n = 350,000); Potency, µM (titrated, usually from 130 µM), most hits filed as inhibitors; AID 485290; further: nearly all actives have a fitted effect of over 40% in size
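Here, a 5' biotin and 3' phosphotyrosine-FITC DNA oligonucleotide reports Tdp1 activity: intact substrate bridges AlphaScreen beads, while cleavage leaves a 3' phosphate and drops signal. All incubations at room temperature.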
G9a block – inhibitors of human histone lysine methyltransferase G9a; Q96KQ7; G9a H3K9 monomethylation, AlphaScreen, 2 h; Potency, µM (doses to about 102 µM), most hits filed as inhibitors; actives 8.8% (n = 350,000); AID 504332; further: nearly all actives have a fitted effect of over 75% in size
Target sequence (Q96KQ7 913-1193 limits assumed): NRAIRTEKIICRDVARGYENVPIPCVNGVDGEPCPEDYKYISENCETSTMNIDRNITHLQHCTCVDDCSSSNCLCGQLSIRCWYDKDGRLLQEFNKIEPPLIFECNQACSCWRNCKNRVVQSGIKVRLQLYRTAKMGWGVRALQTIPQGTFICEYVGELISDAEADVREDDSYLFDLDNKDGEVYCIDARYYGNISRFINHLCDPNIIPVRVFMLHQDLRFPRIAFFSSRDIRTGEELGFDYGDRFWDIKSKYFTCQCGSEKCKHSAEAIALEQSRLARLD
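Methyltransferase reactions run at room temperature for 2 h (20 nM enzyme, 500 nM biotin-H3K9 peptide, 20 uM SAM) after a 15 min compound preincubation; product detected by AlphaScreen beads and anti-H3K9me1 antibody.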
JMJD2A Tudor – JMJD2A Tudor domain (human) inhibition | AID 504339 | actives 4.4% (n = 390,000) | Potency, µM (highest dose often 114 µM), hits mostly inhibitors | AlphaScreen JMJD2A-Tudor / H3K4me3 peptide binding; further: nearly all actives have a fitted effect of over 50% in size
HP1b chromo inh – blocks HP1-beta chromodomain binding to methylated histone tails | AlphaScreen HP1-beta / biotin-H3K9me3 peptide binding | Potency, µM (highest dose often 114 µM), actives largely listed as inhibitors | P83916 | AID 540317 | actives 0.56% (n = 390,000); further: nearly all actives have a fitted effect of over 70% in size
Target sequence (P83916 whole entry, looked up): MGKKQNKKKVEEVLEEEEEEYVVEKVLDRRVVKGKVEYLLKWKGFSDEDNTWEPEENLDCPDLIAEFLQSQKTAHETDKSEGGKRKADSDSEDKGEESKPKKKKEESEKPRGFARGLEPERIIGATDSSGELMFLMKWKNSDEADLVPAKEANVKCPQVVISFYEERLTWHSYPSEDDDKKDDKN
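Compound inhibition of the preformed complex between 50 nM HP1-beta and 50 nM biotinylated H3K9me3 peptide was read by AlphaScreen. Buffer was PBS pH 7.4 with 0.01% Tween-20. Incubations ran 30 min at room temperature, with 10 ug/mL donor/acceptor beads.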
BAZ2B block – inhibitors of human BAZ2B bromodomain. Q9UIF8. AlphaScreen BAZ2B-H3K14Ac peptide displacement. Potency, µM (series often up to 114 µM), most hits filed as inhibitors. actives 4.4% (n = 360,000); further: nearly all actives have a fitted effect of over 60% in size
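AlphaScreen displacement: compounds (up to 110uM) incubated 30 min at room temperature with a preformed 50 nM BAZ2B/50 nM biotinylated H3K14Ac peptide complex in PBS pH 7.4 with Tween-20. Donor and acceptor beads at 10 ug/mL final added, 20 min light-protected before reading.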
Sfp PPTase inh – blocks B. subtilis Sfp PPTase activity; Biochemical Sfp PPTase activity, qHTS; Potency, µM, hits mostly inhibitors; AID 1490; actives 3.5% (n = 310,000);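 further: the enzyme is Sfp with the accession as filed and its product quenches rhodamine fluorescence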
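Reaction rates are the 30-min fluorescence difference (ex 525, em 598 nm) in wells containing 15 nM Sfp, 5 uM rhodamine-CoA and 12.5 uM BHQ-2-YbbR at pH 7.6 with 10 mM MgCl2.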
A number is an active result; n = inactive; u = inconclusive; x = no result given; ! = a repeat was not active; [ ] = dose if it differs, or a comment. Most compounds without a hit are left out; they make up all but 12% or so of the library. The call rests on the fitted dose curve; in most records, active means well fitted curve in the direction sought with a large enough effect; inconclusive means small, poorly fitted or top-dose-only effect, or another doubt; inactive means no such curve, though single readings can be large; an effect the other way counts as inactive or inconclusive.

SMILES | TDP1 block | G9a block | JMJD2A Tudor | HP1b chromo inh | BAZ2B block | Sfp PPTase inh
N#Cc1ccc(S(=O)(=O)N2CCC(N3CCCCC3)CC2)cc1 | n | n | n | n | n | n
Cc1[nH]nc(N=CC2=C(O)CC(c3ccco3)CC2=O)c1-c1ccc(Cl)cc1 (stereo not drawn) | n | u | n | n | n | n
Cc1ccc(/C=N/n2c(-c3cccnc3)n[nH]c2=S)s1 | n | 0.79µM | 4.5µM | n | n | 35µM
N#CC1=C(N)N(c2ccc(Br)cc2)C2=C(C(=O)CCC2)C1c1cccnc1 (stereo not drawn) | n | 11µM | n | n | n | 5.6µM
COc1ccc(NC(=O)C(NC(=O)/C=C\c2ccc3c(c2)OCO3)c2ccccc2)cc1 (stereo not drawn) | n | n | n | n | n | x
Cc1cccc(NC(=O)CSc2nnc(-c3ccco3)c(-c3ccco3)n2)c1 | n | 8.9µM | 40µM | u | 50µM | 7.9µM
COc1ccc(C2C(C#N)=C(N)N(c3sc4c(c3C#N)CCCC4)C3=C2C(=O)CC(C)(C)C3)cc1 (stereo not drawn) | n | n[2.33 µM] | u | n | n | n
COc1cccc(NC(=O)CN(CCc2ccccc2)S(=O)(=O)c2ccc(Cl)cc2)c1 | n[12.3 µM] | 14.1µM | 28.2µM | n | u | x
CCOC(=O)CN=C1CC(C)(C)CC2=C1Sc1ncnc(N(C)C)c1N2 | n | 4.47µM | u | n | u | 10µM
Cc1ccc(S(=O)(=O)CC(=O)Nc2nc(-c3ccccc3)cs2)cc1 | n | n | n | n | n | n
Clc1cnc(N/N=C/c2ccncc2)c(Cl)c1 | n | n | n | n | n | n
COc1ccc(N2CCN(C(CNC(=O)C(=O)NCc3cccs3)c3ccco3)CC2)cc1 (stereo not drawn) | n | 40µM | n[11.4 µM] | n | u | n
CCOC(=O)/C(=N\Nc1ccccc1Cl)N1CC(C)OC(C)C1 (stereo not drawn) | n | n | n | n | u | n
Cc1ccc(Nc2nc(-c3cccs3)cs2)nc1 | n | u | u | n | u | u
Cc1nc(-c2ccc(S(=O)(=O)NCc3ccc(N(C)C)cc3)cc2)co1 | n | u | 50µM | n | 40µM | x
CC1(C)C(c2cccs2)=[N+]([O-])C2(CCCCC/C2=N\NC(N)=S)N1O (stereo not drawn) | n | n | n | n | n | 89µM
COc1cccc(/C=N/N2CCN(c3ccccc3OC)CC2)c1 | n | u | 45µM | n | u | n
O=C(Cn1cc(SCc2cccc(F)c2)c2ccccc21)N1CCCC1 | n | n | n | n | u | x
CCOc1ccc(S(=O)(=O)Nc2cccc(C(=O)NCC(c3ccco3)N3CCCC3)c2)cc1 (stereo not drawn) | n | n[12.7 µM] | n | n | n | x
COc1cccc(NC(=O)CSc2nnc3ccc(-c4ccccn4)nn23)c1 | x | n[12.7 µM] | n | n | n | x
Cc1ccc(-n2c(SCC3CNC(=O)O3)nnc2-c2ccccc2)cc1C (stereo not drawn) | n | n | x | x | n | n
Cc1ccc(C)c(CN2C(=O)c3ccccc3S(=O)(=O)c3ccc(C(=O)N4CCN(Cc5ccccc5)CC4)cc32)c1 | n | u | n | n | u | x
COCCNC(=O)COc1ccc(Br)cc1Cl | n | n[12.7 µM] | n | n | n | n
CCc1ccc(N=CC2=C(O)CC(c3ccco3)CC2=O)cc1 (stereo not drawn) | n | u | n | n | n | 79.4µM
Clc1ccc(-c2nc3ncccn3c2Nc2ccc3c(c2)OCCO3)cc1 | n | n | n | n | n | n
SMILES | TDP1 block | G9a block | JMJD2A Tudor | HP1b chromo inh | BAZ2B block | Sfp PPTase inh
CCCCN(C)CCCNC(=O)c1cn(CC)c2ccc(S(=O)(=O)N3CCOCC3)cc2c1=O | n | x | n | n | n | n
COC(=O)c1ccc(CN2C(=O)c3ccccc3C2=O)o1 | n | n | n | n | n | n
C#CCOCCOCCOCCNc1nc(N2CCN(C(=O)[C@H](CCCCN)n3cc([C@@H](N)CC(N)=O)nn3)CC2)nc(N2CCN(C(=O)[C@H](CCCCN)n3cc([C@@H](N)CC(N)=O)nn3)CC2)n1 | n | x | 79µM | n | x | x
CCN(CC)c1ccc(NC(=O)c2cc(CN3CCCC3)on2)c(C)c1 | n | 14µM | u | n | u | x
CCCN(CCC)CCOc1cc(C)ccc1C(C)C | n | 17.8µM | 3.16µM | u | u | n
CCNc1ncc2ncc(=O)n(C3CC3)c2n1 | x | n[0.501 µM] | x | x | x | n
Cc1ccc(C(=O)NCCC(=O)N2CCCC2)cc1 | n | n | n | n | n | n
COc1cc(/C=C2\SC(c3ccc(C)cc3)=NC2=O)cc(OC)c1OC | n | 1µM | 56.2µM | u | n | u
CCCN1CNc2c(c(=O)[nH]c(=S)n2CCc2ccc3c(c2)OCCO3)C1 | n | x | n | n | x | x
CC(C)(C)NC[C@H](O)c1ccc(O)c(CO)c1 | n | n[21.5 µM] | x | x | x | n
COc1ccc(NC(=O)CSc2nnc(NC(=O)c3ccccc3C(=O)O)s2)cc1 | n | u | 50µM | n | n | n
O=C(Cc1ccc(S(=O)(=O)N2CCOCC2)s1)NC1CCCCC1 | x | 12.6µM | u | n | 50.1µM | x
O=C1[C@H]2[C@@H](C(=O)N1c1cc(Cl)cc(Cl)c1)[C@]1(C(=O)Nc3ccccc31)N1CCC[C@@H]21 | n | u | n | n | u | n
S=c1cnc2ccccc2[nH]1 | n | 1µM | 4.5µM | u | 56µM | 20µM
COc1cc(NC(=O)c2ccccc2)c(OC)cc1NC(=O)Cc1cccs1 | x | x | 56µM | 71µM | 32µM | n
Cc1cc(=O)[nH]c(SCC(=O)N2CCN(S(=O)(=O)c3ccccc3)C2)n1 | n | n | n | n | n | u
CC(=O)Nc1ccc(OC2=NS(=O)(=O)c3ccccc32)cc1 | n | x | u | x | x | x
CCOC(=O)c1c(NC(=O)CSc2nnnn2-c2ccc(OC)cc2)sc(C)c1C | x | u | 50µM | u | n | 5µM
CN(C)CCNCc1ccc(OC2CCCC2)cc1 | n | 79µM | n | n | n | n
COCCNC(=O)C1CCC(CNS(=O)(=O)c2ccc3c(c2)CC(C)N3C(C)=O)CC1 (stereo not drawn) | n | n | n | n | n | x
COc1ccc(-c2nc3cnc(OC)nc3n(C3CC3)c2=O)cc1 | x | n[12.7 µM] | x | x | x | n
CCN(C(=O)c1nn(-c2ccc(C)cc2)c(=O)c2c1c1ccccc1n2C)c1ccc(F)cc1 | n | 1.3µM | n | n | x | x
Cc1sc2nc3c4ccccc4c(NCc4ccco4)nn3c(=O)c2c1C | n | n | n | n | n | 18µM
CN(C)CCCN1C(=O)C(O)=C(C(=O)c2cccs2)C1c1cccc([N+](=O)[O-])c1 (stereo not drawn) | n | n | x | x | n | n
O=C(Nc1ccc2oc(-c3ccccc3Cl)nc2c1)c1ncn[nH]1 | n | u | 28µM | n | 50µM | n
CC(=O)c1ccc(-n2c(CCC(=O)O)ccc2-c2ccc(Cl)cc2)cc1 | x | 40µM | n | n | u | n
Cc1ccc2nc(NS(C)(=O)=O)sc2c1 | n | n | n | n | n | n
O=C(NC(=S)Nc1ccc(Cc2ccncc2)cc1)c1ccc(F)cc1 | n | u | n | n | x | 50µM
